The structures appear in SMILES notation. About 2,000 (0.91%) of roughly 220,000 compounds were called active. Inconclusive results (about 2%) are left out. No stated cut-off is given here; in the data, inconclusive means inhibition above about 80% without an active follow-up result; inactive means below that; test concentration not stated here. A selection follows. Entries with a potency or affinity are not part of this list.

The nature of the test: M. tuberculosis H37Rv growth inhibitors, H37Rv strain (AID 1626).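 Further: bacteria incubated seven days before Alamar blue readout; 0% = bacteria only wells and 100% = bacteria with antibiotic wells.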 The conditions noted are these: hits give high values, concentration not given here.
Broadly, the inhibition is the drop in the measured response relative to a control, in per cent. In the case of `CCOC(=O)c1[nH]c2cc(OC)c(OC)cc2c1NC(=O)CN1CCN(C)CC1`, the inhibition was -4.7% (inactive). Next, `COC(=O)CS(=O)(=O)c1ccc(C)cc1`: -7.54% (inactive); `CCCOC(=O)c1c(NC(=O)CCCn2nc([N+](=O)[O-])cc2C)sc(C(=O)OC)c1C`: -6.65% (inactive). In the case of `CCOP(=O)(OCC)C(Nc1cc(Cl)cc(Cl)c1)c1cccc(O)c1` (stereo not drawn) it was 1.6% (inactive); in that of `CCO[C@@H]1OC(C(=O)Nc2ccccc2)=C[C@H](c2ccc(C(F)(F)F)cc2)[C@H]1CCCO`, 3.16% (inactive). In the case of `Cc1occc1-c1nnc(SCC(=O)c2c(N)n(Cc3ccccc3)c(=O)n(C)c2=O)n1C` it was 4.82% (inactive); in that of `CCCC(=O)Nc1ccc(C(=O)NN=C(C2CC2)C2CC2)cc1`, -2.7% (inactive). `CCCSc1nnc(CSc2nc3nc(C)cc(C)n3n2)o1`: the inhibition was -11.4% (inactive). In the case of `CCCCSc1nnc(CSc2nc3nc(C)cc(C)n3n2)o1` it was 8.33% (inactive). In the case of `Cc1cc2nc(N)sc2cc1[N+](=O)[O-]` it was -4.98% (inactive).

In the case of `COc1ccc(/C=C/c2nc(-c3ccccc3O)n(-c3ccccc3)n2)cc1`, the inhibition was -4.12% (inactive).

With `Oc1ccc(/C=C/c2nc(-c3ccccc3O)n(-c3ccccc3)n2)cc1`, the inhibition was 21.6% (inactive). In the case of `O=C(Nc1ccc(Nc2ccncc2)cc1)c1ccc(Nc2ccnc3ccc([N+](=O)[O-])cc23)cc1` it was -3.41% (inactive); in that of `O=C(Nc1ccc(Nc2ccncc2)cc1)c1ccc([N+](=O)[O-])cc1`, -0.61% (inactive).

In the case of `COc1cccc(-c2nc(N3CCN(C)CC3)c3ccccc3n2)c1O`, the inhibition is 10.5% (inactive).

`COc1ccc(-c2nc(-c3cccc(C)c3)nc(N3CCN(C)CC3)c2C#N)cc1`: the inhibition is 6.59% (inactive).

Turning to `N#Cc1c(-c2ccccc2)nc(-c2ccccc2)nc1N1CCOCC1`, the inhibition is -9.91% (inactive). Next, `COc1ccc(-c2nc(-c3ccccn3)nc(N3CCN(C)CC3)c2C#N)cc1`: 1.76% (inactive); `CN1CCN(c2nc(-c3ccccc3)nc(-c3ccccc3)c2C#N)CC1`: 20.2% (inactive). In the case of `COc1ccc(-c2nc(-c3ccccc3)nc(N3CCN(C)CC3)c2C#N)cc1` it was 9.82% (inactive).

On to `O=C(COC(=O)c1ccco1)Nc1ccccc1`, for which the inhibition is -8.55% (inactive). Next, `CC(=O)c1sc(=S)n(-c2ccccc2)c1C`: 7.39% (inactive); `O=C(Cn1cnc2c(cnn2-c2ccc(F)cc2)c1=O)N1CCN(c2ccccc2F)CC1`: 3.88% (inactive). In the case of `O=S(=O)(c1ccc(-c2csc(-c3cccnc3)n2)cc1)N1CCOCC1` it was 3.97% (inactive).

As for `NC(=O)NC(=O)COC(=O)c1ccccc1OCc1ccc(F)cc1`, the inhibition is 4.1% (inactive). Next, `CN(C)S(=O)(=O)c1cc(NC(=O)CN2CCCc3ccccc32)ccc1Cl`: -10.6% (inactive). In the case of `O=C(CN1CCN(S(=O)(=O)c2ccc(Cl)cc2)CC1)Nc1ccc(F)cc1F` it was 6.43% (inactive); in that of `O=C(Cc1nnc(NC(=O)Nc2ccc(Cl)cc2)s1)NCc1ccccc1`, -0.51% (inactive).

Consider `Cc1cccc(NC(=O)CCN2C(=O)C3C4C=CC(C4)C3C2=O)c1` (stereo not drawn), for which the inhibition is 3.17% (inactive). In the case of `O=C(CCN1C(=O)C2C3C=CC(C3)C2C1=O)Nc1ccc2c(c1)OCO2` (stereo not drawn) it was -1.34% (inactive). Turning to `Cc1nc(SCC(=O)Nc2ccccn2)n[nH]1`, the inhibition is -3.41% (inactive). Next, `CCOc1ccc(NC(=O)Cc2ccccc2)cc1`: 5.27% (inactive). In the case of `O=C(CSc1ncn[nH]1)Nc1ccc(OCc2ccccc2)cc1` it was 47.3% (inactive).

Turning to `CC(=O)OCC(=O)Nc1ccc(Br)c(C)c1`, the inhibition is 21.6% (inactive).

Take `CCOCC(=O)Nc1ccc(C)c(Cl)c1`: the inhibition was 76.9% (inactive). For `CCOC(=O)C(=O)Nc1ccc(OCc2ccccc2)cc1`, the inhibition was 12.6% (inactive).

For `O=C(CSc1ncccn1)Nc1ccc2c(c1)CCC2`, the inhibition was 76% (inactive).

`CCOC(=O)c1sc(=S)n(C)c1NC(=O)c1ccc(C(C)(C)C)cc1`: the inhibition is 79.7% (inactive). Turning to `Oc1ccc(-c2nc3ccccc3s2)cc1`, the inhibition is 59.6% (inactive). Next, `CCCOc1ccc(C(CC(=O)O)NC(=O)c2ccc3c(c2)OCO3)cc1` (stereo not drawn): 3.69% (inactive); `COc1ccc(-c2ocnc2C(=O)N2CCN(C(c3ccccc3)c3ccccc3)CC2)cc1`: -4.16% (inactive); `O=C(NNC(=O)C1CCCO1)c1ccccc1Cl` (stereo not drawn): -7.82% (inactive). Next, `CCN(CC)S(=O)(=O)c1ccc(-c2nnc(SCC(=O)N3c4ccccc4CC3C)n2CC)cc1` (stereo not drawn): 5% (inactive). With `CCC(CC)c1nnc(NC(=O)CCCN2C(=O)c3ccccc3C2=O)s1`, the inhibition is -6.94% (inactive). In the case of `O=C(CN1CCN(c2ccccc2)CC1)Nc1ccc(OCc2ccccc2)cc1` it was -8.11% (inactive); in that of `O=C(CN1CCCC1)Nc1ccc(OCc2ccccc2)cc1`, -0.61% (inactive); in that of `COc1ccc(CNC(=O)C2Cc3ccccc3CN2C(=O)c2ccco2)cc1` (stereo not drawn), -0.615% (inactive). Next, `COCCNC(=O)c1ccc(CS(=O)(=O)c2ccc(C)cc2)o1`: -5.24% (inactive); `COC(=O)c1ccc2nc(NC(=O)CN3C(=O)CCC3=O)sc2c1`: -25.1% (inactive); `Cc1ccc(C(=O)NCCSC(C)(C)C)cc1`: 2.64% (inactive). As to `Cc1ccc(SCCNC(=O)c2ccc(C)c([N+](=O)[O-])c2)cc1`, the inhibition was -5.78% (inactive). `Cc1ccc2c(c1)-c1[nH]c(=S)ncc1CS2`: the inhibition is 3.39% (inactive).

Turning to `COc1ccc(-c2cc(C(F)(F)F)nc(SCC(=O)NCc3cccs3)n2)cc1OC`, the inhibition is 0.43% (inactive). Next, `Cc1cc(OCC(=O)N(Cc2ccco2)C2CCS(=O)(=O)C2)ccc1Cl` (stereo not drawn): -8.25% (inactive). Next, `O=C(COC(=O)/C=C/c1ccc(F)cc1)NCc1ccco1`: -4.03% (inactive). In the case of `O=C(CCCn1cc([N+](=O)[O-])cn1)NC1CCCCCC1` it was 5.99% (inactive); in that of `CS(=O)(=O)c1cccc(C(=O)NCc2ccc(F)cc2)c1`, 9.82% (inactive). Consider `Cc1ccc(-c2cc(C(F)F)n3ncc(C(=O)Nc4c(C)nn(Cc5c(Cl)cccc5Cl)c4C)c3n2)cc1`, for which the inhibition is 57.7% (inactive). Next, `Cc1nn(Cc2c(Cl)cccc2Cl)c(C)c1NC(=O)c1cnn2c(C(F)F)cc(-c3ccccc3)nc12`: 49.7% (inactive). In the case of `COc1ccccc1NC(=O)CSC1=NCCN1` it was -6.91% (inactive). Regarding `C=CCN1CN(S(=O)(=O)c2cccs2)c2nc3ccccc3nc21`, the inhibition is -3.39% (inactive). For the compound `Clc1ccccc1OCCCCn1ccnc1`, the inhibition is 2.53% (inactive).

With `Cc1cccc(C(C)(C)C)c1OCCn1ccnc1`, the inhibition is -11% (inactive).

In the case of `Cc1ccc(C)c(OCCCCCn2ccnc2)c1`, the inhibition was -10.5% (inactive).

As for `Cc1ccccc1OCCCCCn1ccnc1`, the inhibition was 5.71% (inactive).

Take `COc1ccccc1NC(=O)N1CCN(CCc2ccccc2)CC1`: the inhibition is -2.85% (inactive). Consider `CC(=O)OCC1OC(OC(C)=O)C(NC(=O)c2cccnc2)C(OC(C)=O)C1OC(C)=O` (stereo not drawn), for which the inhibition is -0.72% (inactive). Next, `CCCCN(C(=O)c1cc2ccccc2o1)c1c(N)n(CC(C)C)c(=O)[nH]c1=O`: 9.87% (inactive); `Nc1[nH]n2c(=O)c3c(nc2c1N=Nc1ccccc1)CCCC3`: 79.3% (inactive). In the case of `Cc1[nH]n2c(=O)c3c(nc2c1-c1cccc2ccccc12)CCC3` it was -8.68% (inactive). As for `Cc1ccc(-c2[nH]n3c(=O)c4c(nc3c2C)CCCC4)cc1`, the inhibition is 5.52% (inactive). In the case of `O=c1c2c(nc3c(-c4ccccc4)c[nH]n13)CCC2` it was 2.63% (inactive); in that of `COc1ccc(-c2c(C)[nH]n3c(=O)c(Cc4ccccc4)c(C)nc23)cc1OC`, 38.6% (inactive); in that of `COc1cccc(N=Nc2c(N)[nH]n3c(=O)c4c(nc23)CCCC4)c1`, 19.3% (inactive). Next, `O=c1c2c(nc3c(-c4ccccc4)c[nH]n13)CCCC2`: 14.2% (inactive); `COc1ccc(-c2c(C)[nH]n3c(=O)c(Cc4ccccc4)c(C)nc23)cc1`: 70.9% (inactive). Next, `CC(=O)Nc1ccc2c(CSc3nnc(-c4cccnc4)n3-c3ccc(C)cc3C)cc(=O)oc2c1`: -5.62% (inactive); `Cc1ccc(CNC(=O)CSc2nc(C)cc(C)c2C#N)cc1`: -9.02% (inactive); `C/C(=N\NC(=O)C1(C)NC(C)(C)Cc2ccccc21)c1ccccc1` (stereo not drawn): 1.17% (inactive).

With `COc1ccc(C(=O)Nc2ccc(N3CCN(c4ccc(OC)cc4)CC3)c(C#N)c2)cc1`, the inhibition was -7.83% (inactive).

For `COc1ccc(-n2c(=S)[nH]c3cc(C(=O)NCCCN4CCCC4=O)ccc3c2=O)cc1OC`, the inhibition is -1.47% (inactive). In the case of `CC(=O)COC(=O)CNC(=O)c1ccc(Br)cc1` it was -5.11% (inactive); in that of `Cc1cccc(N(Cc2cc3ccccc3[nH]c2=O)C(=O)c2ccco2)c1C`, 4.31% (inactive); in that of `COc1ccc(NC(=O)CCOc2ccccc2)c(OC)c1`, -0.51% (inactive).

On to `COC(=O)c1cccc(NC(=O)CCCOc2cccc(C)c2)c1`, for which the inhibition was -9.57% (inactive). Next, `O=C(CCCCCNC(=S)Nc1ccccc1)C[N+](=O)[O-]`: -1.95% (inactive); `Cc1[nH]n2c(=O)c3c(nc2c1-c1ccccc1)CCC3`: 3.85% (inactive). Next, `Cc1c(-c2ccccc2)[nH]n2c(=O)c3c(nc12)CCCC3`: 6.84% (inactive). With `CN(C)c1cc(-c2cccc([N+](=O)[O-])c2)oc(=O)c1Cl`, the inhibition is 1.64% (inactive).

Consider `Cc1ccc(C(=O)N[C@@H](C)CN2C3=NC[C@H](Cc4ccccc4)N3C[C@H]2Cc2ccc(O)cc2)cc1Br`, for which the inhibition was 21.4% (inactive). Turning to `COc1ccc(C[C@@H]2CN3C(=NC[C@@H]3C)N2C[C@H](C)NC(=O)c2ccc(C)c(Br)c2)cc1`, the inhibition is 8.27% (inactive). Next, `Cc1ccc(C(=O)NCCN2C3=NC[C@H](Cc4ccc(O)cc4)N3C[C@H]2Cc2ccc(O)cc2)cc1Br`: 13.6% (inactive). `Cc1ccc(C(=O)NCCN2C3=NC[C@@H](Cc4ccccc4)N3C[C@H]2Cc2ccc(O)cc2)cc1Br`: the inhibition is 40.7% (inactive).

(Values after PubChem BioAssay AID1626 (SRMLSC, 2009).)
